Source: the supplement of paper PMC11732987, “Enantioselective OTUD7B fragment discovery through chemoproteomics screening and high-throughput optimisation” (Communications Chemistry, 2025)

Experiments:
Assay in all cases: log2 ratio of Biotin-Ahx-Ub-VS probe labelling (fragment/DMSO); higher = less target engagement (more negative = stronger competition), active = hit call of the paper (q ≤ 0.05, log2 ratio ≤ -1)
Conditions in all cases: compound concentration: 200 uM; treatment time: 3 h
USP34 = USP34 (UniProt Q70CQ2)
Method in brief: (§1)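 Labelled DUBs from HEK293T lysate were NeutrAvidin-enriched, digested with LysC and trypsin, and run by diaPASEF LC-MS/MS. Before that, each 495 µg sample in Tris/CHAPS/IGEPAL buffer with protease inhibitors was treated in triplicate with fragment at 200 µM or vehicle for 3 h, then with Biotin-Ahx-Ub-VS at 0.5 µM final for 1 h. Values are average log2 ratios of fragment over vehicle by unpaired t-test, based on global-median-normalised Spectronaut label-free quantities from proteins with ≥2 unique peptides.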

USP36 = biological target: T1, USP36 (UniProt Q9P275)
T1 sequence (whole entry): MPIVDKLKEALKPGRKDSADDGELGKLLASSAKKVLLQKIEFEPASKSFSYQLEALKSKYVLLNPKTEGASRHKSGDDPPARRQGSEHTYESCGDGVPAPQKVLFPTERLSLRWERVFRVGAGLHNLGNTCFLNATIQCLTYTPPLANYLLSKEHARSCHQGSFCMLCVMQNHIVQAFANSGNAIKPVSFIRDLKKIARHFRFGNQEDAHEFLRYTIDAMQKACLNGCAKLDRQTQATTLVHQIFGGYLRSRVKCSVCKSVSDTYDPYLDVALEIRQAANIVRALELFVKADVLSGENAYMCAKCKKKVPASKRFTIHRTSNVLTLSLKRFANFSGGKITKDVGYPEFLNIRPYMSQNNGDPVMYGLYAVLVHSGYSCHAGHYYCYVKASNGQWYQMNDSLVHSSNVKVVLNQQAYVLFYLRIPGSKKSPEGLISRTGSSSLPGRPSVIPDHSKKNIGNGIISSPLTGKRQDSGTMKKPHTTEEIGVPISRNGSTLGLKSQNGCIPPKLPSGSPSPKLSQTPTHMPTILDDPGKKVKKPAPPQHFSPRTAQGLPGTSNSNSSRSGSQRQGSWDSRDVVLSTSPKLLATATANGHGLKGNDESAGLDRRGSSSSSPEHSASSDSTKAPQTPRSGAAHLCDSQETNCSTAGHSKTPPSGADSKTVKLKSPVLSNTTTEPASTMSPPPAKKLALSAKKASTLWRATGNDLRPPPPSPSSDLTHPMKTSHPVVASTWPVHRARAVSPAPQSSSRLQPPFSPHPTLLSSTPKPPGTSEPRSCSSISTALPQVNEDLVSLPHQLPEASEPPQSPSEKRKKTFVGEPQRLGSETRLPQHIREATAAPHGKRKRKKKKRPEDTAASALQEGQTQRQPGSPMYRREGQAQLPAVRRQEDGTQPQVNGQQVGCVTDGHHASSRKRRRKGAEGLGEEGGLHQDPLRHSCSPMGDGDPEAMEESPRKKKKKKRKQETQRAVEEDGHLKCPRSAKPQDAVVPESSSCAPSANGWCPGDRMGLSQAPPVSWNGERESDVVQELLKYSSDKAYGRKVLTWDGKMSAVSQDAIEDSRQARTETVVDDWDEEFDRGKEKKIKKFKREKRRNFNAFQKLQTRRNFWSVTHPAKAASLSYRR
Method in brief: as §1

USP38 = biological target: T2, USP38 (UniProt Q8NB14)
T2 sequence (whole entry): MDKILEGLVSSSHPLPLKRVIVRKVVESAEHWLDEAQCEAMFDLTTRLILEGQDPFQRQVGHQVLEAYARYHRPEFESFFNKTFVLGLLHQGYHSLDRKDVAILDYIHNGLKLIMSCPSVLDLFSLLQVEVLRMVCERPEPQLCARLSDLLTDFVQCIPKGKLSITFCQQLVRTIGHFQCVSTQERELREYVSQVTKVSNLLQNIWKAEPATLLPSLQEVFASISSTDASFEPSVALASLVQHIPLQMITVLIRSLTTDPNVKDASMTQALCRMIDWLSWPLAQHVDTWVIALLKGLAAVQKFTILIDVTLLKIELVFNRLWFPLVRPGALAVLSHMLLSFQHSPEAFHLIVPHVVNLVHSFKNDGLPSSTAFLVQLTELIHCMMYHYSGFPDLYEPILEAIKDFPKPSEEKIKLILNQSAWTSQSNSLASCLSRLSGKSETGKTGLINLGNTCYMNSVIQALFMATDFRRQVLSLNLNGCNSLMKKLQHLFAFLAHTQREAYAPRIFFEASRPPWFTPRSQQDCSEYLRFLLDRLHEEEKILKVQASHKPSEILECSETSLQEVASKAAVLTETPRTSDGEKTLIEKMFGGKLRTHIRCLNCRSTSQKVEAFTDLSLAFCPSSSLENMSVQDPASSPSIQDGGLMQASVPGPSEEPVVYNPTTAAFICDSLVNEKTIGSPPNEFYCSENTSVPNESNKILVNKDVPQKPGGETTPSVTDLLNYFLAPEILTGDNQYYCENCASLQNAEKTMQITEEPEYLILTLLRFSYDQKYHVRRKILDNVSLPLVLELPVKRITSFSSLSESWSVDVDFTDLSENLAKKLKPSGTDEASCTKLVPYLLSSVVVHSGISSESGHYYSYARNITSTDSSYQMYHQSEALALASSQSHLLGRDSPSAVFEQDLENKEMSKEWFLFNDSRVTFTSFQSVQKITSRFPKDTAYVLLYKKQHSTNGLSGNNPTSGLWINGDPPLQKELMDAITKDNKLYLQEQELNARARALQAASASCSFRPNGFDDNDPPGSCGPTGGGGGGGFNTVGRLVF
Method in brief: as §1

USP39 = biological target: T3, USP39 (UniProt Q53GS9)
T3 sequence (whole entry): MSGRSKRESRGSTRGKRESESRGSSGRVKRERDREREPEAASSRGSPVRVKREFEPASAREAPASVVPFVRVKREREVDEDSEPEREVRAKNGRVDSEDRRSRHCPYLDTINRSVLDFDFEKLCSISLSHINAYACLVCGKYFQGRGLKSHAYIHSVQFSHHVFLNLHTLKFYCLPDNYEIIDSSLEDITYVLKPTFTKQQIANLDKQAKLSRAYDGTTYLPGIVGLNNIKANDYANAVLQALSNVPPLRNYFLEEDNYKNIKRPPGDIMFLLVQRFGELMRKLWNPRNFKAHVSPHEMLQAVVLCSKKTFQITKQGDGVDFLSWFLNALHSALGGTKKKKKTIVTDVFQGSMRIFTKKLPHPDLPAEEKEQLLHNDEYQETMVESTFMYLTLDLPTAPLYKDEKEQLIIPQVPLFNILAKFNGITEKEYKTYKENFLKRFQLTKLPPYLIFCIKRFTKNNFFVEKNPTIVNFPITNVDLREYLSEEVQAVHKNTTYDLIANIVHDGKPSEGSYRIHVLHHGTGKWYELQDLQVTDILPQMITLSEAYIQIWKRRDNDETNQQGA
Method in brief: as §1

USP4 = biological target: T4, USP4 (UniProt Q13107)
T4 sequence (whole entry): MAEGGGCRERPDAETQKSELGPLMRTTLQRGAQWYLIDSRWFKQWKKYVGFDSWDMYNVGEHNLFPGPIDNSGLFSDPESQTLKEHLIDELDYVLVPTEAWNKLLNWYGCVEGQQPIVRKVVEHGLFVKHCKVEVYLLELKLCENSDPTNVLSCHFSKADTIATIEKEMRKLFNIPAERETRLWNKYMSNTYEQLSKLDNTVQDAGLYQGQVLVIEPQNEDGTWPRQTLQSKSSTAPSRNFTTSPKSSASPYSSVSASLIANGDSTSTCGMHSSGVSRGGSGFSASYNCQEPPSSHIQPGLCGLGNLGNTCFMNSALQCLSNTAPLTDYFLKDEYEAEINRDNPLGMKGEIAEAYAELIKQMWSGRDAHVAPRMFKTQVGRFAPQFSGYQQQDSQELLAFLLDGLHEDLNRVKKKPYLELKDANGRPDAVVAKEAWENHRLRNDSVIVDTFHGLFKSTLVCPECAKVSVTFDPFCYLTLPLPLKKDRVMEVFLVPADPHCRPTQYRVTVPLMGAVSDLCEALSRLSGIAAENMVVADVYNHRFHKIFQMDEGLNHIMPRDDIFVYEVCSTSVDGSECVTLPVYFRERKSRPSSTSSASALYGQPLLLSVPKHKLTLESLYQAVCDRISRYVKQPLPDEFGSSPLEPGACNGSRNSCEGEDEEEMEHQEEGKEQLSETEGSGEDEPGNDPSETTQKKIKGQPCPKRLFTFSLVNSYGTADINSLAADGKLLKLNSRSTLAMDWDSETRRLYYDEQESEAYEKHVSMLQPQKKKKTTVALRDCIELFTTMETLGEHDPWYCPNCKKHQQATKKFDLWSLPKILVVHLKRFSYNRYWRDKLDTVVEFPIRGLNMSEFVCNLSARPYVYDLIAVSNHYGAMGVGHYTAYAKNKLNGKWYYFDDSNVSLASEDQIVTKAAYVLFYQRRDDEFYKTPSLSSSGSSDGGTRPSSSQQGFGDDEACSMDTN
Method in brief: as §1

Measured: log2 ratio of Biotin-Ahx-Ub-VS probe labelling

Chain of USP34 (Q70CQ2 whole entry, the tested form may be a part): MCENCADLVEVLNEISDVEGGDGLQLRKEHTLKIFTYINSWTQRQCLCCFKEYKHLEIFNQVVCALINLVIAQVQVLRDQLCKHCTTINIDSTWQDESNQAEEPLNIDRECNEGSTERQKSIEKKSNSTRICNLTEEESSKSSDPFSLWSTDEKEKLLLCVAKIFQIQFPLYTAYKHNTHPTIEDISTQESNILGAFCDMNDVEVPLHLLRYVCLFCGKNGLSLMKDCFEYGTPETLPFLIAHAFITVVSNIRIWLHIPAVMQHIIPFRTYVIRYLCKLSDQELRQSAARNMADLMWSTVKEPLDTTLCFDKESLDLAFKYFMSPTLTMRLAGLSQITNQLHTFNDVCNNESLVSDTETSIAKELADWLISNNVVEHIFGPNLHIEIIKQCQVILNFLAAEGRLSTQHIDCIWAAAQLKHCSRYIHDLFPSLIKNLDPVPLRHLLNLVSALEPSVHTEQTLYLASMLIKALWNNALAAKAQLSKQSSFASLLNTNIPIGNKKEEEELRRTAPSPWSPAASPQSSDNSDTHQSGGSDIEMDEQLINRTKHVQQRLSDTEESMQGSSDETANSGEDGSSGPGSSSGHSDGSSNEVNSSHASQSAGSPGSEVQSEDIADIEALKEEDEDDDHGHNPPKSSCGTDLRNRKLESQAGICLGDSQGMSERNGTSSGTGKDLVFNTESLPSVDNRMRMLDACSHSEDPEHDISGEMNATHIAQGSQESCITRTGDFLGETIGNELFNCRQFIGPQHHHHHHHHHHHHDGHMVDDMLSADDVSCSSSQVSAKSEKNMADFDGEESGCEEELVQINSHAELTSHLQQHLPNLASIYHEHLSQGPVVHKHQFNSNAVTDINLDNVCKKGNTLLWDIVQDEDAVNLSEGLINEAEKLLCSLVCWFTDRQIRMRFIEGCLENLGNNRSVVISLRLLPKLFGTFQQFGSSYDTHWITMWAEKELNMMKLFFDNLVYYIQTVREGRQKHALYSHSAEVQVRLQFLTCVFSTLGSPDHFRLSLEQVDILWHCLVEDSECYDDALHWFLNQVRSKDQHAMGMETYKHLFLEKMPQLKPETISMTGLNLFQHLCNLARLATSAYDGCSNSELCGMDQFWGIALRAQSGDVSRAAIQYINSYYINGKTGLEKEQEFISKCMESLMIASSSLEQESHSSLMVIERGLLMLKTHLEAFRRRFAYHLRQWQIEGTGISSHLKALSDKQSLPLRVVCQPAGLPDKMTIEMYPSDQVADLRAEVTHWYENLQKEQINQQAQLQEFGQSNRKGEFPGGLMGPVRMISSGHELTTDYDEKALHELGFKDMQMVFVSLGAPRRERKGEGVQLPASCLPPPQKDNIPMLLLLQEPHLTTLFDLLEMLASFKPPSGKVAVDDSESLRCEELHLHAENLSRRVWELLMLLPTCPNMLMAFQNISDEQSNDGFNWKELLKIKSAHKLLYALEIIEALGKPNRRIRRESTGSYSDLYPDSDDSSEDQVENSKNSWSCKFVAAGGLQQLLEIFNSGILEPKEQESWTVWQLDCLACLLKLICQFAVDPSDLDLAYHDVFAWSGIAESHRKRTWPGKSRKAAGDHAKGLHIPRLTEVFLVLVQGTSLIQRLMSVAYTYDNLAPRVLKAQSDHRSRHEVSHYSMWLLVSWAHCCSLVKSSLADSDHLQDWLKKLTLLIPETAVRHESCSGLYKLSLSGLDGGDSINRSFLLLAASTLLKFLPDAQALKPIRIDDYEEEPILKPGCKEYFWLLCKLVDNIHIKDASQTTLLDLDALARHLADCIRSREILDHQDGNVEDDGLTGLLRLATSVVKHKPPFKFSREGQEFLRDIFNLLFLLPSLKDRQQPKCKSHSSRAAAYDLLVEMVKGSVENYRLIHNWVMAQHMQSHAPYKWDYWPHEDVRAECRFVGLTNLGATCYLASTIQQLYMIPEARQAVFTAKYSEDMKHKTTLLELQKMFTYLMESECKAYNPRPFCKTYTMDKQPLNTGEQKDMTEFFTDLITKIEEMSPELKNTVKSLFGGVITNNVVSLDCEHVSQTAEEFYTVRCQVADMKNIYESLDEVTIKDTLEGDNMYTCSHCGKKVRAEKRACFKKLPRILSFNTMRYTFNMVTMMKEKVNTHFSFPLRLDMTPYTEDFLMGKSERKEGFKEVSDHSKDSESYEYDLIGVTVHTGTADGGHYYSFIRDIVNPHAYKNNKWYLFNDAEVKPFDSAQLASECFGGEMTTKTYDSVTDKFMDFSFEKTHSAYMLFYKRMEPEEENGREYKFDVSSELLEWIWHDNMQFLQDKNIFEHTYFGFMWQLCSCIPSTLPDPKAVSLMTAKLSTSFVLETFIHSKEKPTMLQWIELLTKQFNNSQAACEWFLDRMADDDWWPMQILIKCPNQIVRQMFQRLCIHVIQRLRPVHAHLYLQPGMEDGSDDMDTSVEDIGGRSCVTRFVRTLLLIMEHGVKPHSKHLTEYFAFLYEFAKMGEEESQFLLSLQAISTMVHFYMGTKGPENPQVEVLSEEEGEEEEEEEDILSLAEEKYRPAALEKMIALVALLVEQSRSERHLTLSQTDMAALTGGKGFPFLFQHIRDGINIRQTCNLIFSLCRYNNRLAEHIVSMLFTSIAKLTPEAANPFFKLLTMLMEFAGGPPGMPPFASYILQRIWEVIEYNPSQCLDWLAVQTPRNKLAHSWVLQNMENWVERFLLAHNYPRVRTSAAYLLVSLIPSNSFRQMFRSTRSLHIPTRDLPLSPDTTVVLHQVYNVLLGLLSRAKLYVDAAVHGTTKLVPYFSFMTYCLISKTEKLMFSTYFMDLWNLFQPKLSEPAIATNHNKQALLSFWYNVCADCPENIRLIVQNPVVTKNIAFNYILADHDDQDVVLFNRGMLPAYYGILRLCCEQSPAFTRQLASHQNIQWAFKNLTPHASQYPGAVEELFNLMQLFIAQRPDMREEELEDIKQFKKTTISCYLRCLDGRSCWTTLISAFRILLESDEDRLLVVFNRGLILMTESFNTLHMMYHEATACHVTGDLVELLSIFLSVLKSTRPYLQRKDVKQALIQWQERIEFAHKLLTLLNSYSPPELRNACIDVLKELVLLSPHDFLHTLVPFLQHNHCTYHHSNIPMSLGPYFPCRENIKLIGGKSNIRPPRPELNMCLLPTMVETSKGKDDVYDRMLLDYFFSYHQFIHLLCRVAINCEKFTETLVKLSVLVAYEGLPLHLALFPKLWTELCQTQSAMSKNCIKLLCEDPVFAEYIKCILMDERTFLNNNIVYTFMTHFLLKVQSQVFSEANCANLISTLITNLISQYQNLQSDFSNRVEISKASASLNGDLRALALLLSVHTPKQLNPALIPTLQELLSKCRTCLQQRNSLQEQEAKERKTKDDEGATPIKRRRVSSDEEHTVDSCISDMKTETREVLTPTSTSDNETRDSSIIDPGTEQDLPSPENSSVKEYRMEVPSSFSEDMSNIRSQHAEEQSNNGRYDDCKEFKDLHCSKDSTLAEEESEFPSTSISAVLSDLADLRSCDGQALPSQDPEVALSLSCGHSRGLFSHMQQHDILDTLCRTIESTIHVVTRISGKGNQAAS

Cl.O=C(CCl)N1CCN(Cc2ccccc2)CC1
inactive: USP34 -0.191 | USP36 0.0546 | USP38 -0.0649 | USP39 0.144 | USP4 -0.121
